High-throughput results as filed in PubChem.
A selection: hits, their analogues and other compounds. The true share with any hit is near 2.6%.
ABCB6 inh MLPCN: inhibitors of human ABC transporter ABCB6; 360,000 tested, 0.19% active; K562-ABCB6 porphyrin accumulation, flow cytometry, 1 h; active compounds read low; fluorescence ratio to DMSO, % at 10 µM;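 active = fluorescence ratio to DMSO below 75%, the collection mean minus 3 SD; inconclusive = too few cells collected in the well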;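 note: signal is porphyrin accumulated inside mitochondria; 100% equals median channel fluorescence of DMSO control wells; lower ratio means ABCB6 inhibition with less porphyrin fluorescence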
eIF4H inh: inhibitors of RNA binding by human eIF4H | Q15056 | eIF4H fluorescence polarization binding assay | inhibition, % at 35 µM | 290,000 tested, 0.94% active | AID 2012;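 note: calls also rest on retests at 20 µM and on dose response follow-up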
PABP FP inh: blocks human PABP binding to poly(A) RNA | calls only at 35 µM | fluorescence polarization | 290,000 tested, 1% active | P11940;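 note: calls also rest on retests at 20 µM and on dose response follow-up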
AI-2 QS modul: Vibrio harveyi AI-2 quorum sensing modulation; 300,000 tested, 0.4% active; Vibrio harveyi JMH597 AI-2 luminescence/OD600 ratio, 9 h; active compounds read low; strain lacks LuxN and CqsS sensors; 0 = neutral-control median; activity change, % at 7.5 µM; in the data active = activity change below about -75%, passing the limit was not always enough; inconclusive = no clear call, values can overlap the other calls;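 note: luminescence divided by OD600 gain over 9 h not by final OD600 alone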
PHOSPHO1 block: PHOSPHO1 (human) inhibition; Q8TCT1; recombinant PHOSPHO1, absorbance phosphatase assay; inhibition, % at 13.3 µM; 290,000 tested, 1.1% active; AID 1565; in the data active = inhibition above about 60%
MLLE-PAM2 inh: inhibitors of microRNA-mediated deadenylation, human PABP1 MLLE binding. P11940. GST-MLLE / FITC-PAM2 fluorescence polarization. inhibition, % at 20 µM. 360,000 tested, 0.36% active; in the data active = inhibition above about 35%, passing the limit was not always enough;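 note: plate controls were DMSO wells with GST-MLLE for no effect and wells lacking GST-MLLE protein for full effect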
JMH597 growth rt: retest Vibrio harveyi JMH597 growth inhibition. shares compounds with AI-2 QS modul. OD600 absorbance, 9 h; lacks LuxN and CqsS sensors. growth inhibition, % at 7.5 µM. 750 tested, 1% active. AID 2726;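 active = every replicate shows growth inhibition above 50%; inconclusive = at least half, but not all, replicates pass that cutoff; inactive = fewer than half of replicates pass it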
BB721 lum counter: retest counter-screen: luminescence loss in constitutive-on quorum sensing strain BB721; shares compounds with AI-2 QS modul; Vibrio harveyi BB721 luminescence, 9 h; inhibition, % at 7.5 µM; 750 tested, 95% active; AID 2727;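 active = inhibition above about 80% in every replicate, not just on average, limit read from the data; inconclusive = at least half of replicates past the limit, but not all; inactive = fewer than half of replicates past the limit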
BB721 growth: retest: blocks Vibrio harveyi BB721 growth; shares compounds with AI-2 QS modul; OD600 absorbance, 9 h; growth inhibition, % at 7.5 µM; 750 tested, 3% active; AID 2728;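 active = every replicate shows growth inhibition above 50%; inconclusive = at least half but not all replicates above 50% inhibition; inactive = under half of replicates above 50% inhibition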
AI-2 QS JMH597: Vibrio harveyi AI-2 signaling luminescence modulation – JMH597 strain, confirmation; shares compounds with AI-2 QS modul; Vibrio harveyi JMH597 AI-2 quorum sensing luminescence, 9 h; luxN and CqsS knockout, AI-2 only; inhibition, % at 7.5 µM; 750 tested, 97% active;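 active = every replicate shows more than 75% inhibition of signal versus neutral control wells; inconclusive = half to three quarters of replicates exceed 75% inhibition; inactive = fewer than half of replicates exceed 75% inhibition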
Active calls of the source: *; i = inactive; ? = inconclusive; nt = not tested or not shown; + = active, no number. Unless noted, the rule behind the calls is not given here.

SMILES	ABCB6 inh MLPCN	eIF4H inh	PABP FP inh	AI-2 QS modul	PHOSPHO1 block	MLLE-PAM2 inh	JMH597 growth rt	BB721 lum counter	BB721 growth	AI-2 QS JMH597
CCCCCC(=O)NC(=S)Nc1ccc2oc(=O)ccc2c1	97	-2	i	-90*	4	24	19	99*	40	98*
O=C(NCc1ccccc1)c1cc2ccccc2o1	101	-14	i	-86*	3	8	-11	94*	-4	95*
CCOC(=O)C1(C)CCCN(C(=O)c2ccc(F)cc2Cl)C1 (centres undefined)	98	nt	nt	nt	nt	-8	nt	nt	nt	nt
COCCC(=O)N1CCOCC1c1cc(C(=O)NCc2ccccc2)no1 (centres undefined)	97	nt	nt	nt	nt	3	nt	nt	nt	nt
Cc1ccc(C)c(NS(=O)(=O)c2ccc3c(c2)NC(=O)CCS3)c1	95	-7	i	23	28	-1	nt	nt	nt	nt
Cc1nc(NC(=O)c2c(-c3ccccc3)noc2C)sc1C(=O)N(C)C	91	-4	i	29	12	5	nt	nt	nt	nt
CC(C)c1nnc(NC(=O)CCN2C(=O)c3ccccc3C2=O)s1	98	-3	i	-83*	-33	13	-9	95*	5	96*
O=C(c1ccc(Cl)c(Cl)c1)N1CCC(=O)N([C@H](COCc2cccc(C(F)(F)F)c2)Cc2ccccc2)CC1	96	nt	nt	nt	nt	nt	nt	nt	nt	nt
COc1ccc(CNc2oc(-c3ccccc3)nc2C#N)cc1	99	1	i	-95*	10	-1	22	98*	-5	99*
CC(C)=CC(=O)OCC(=O)Nc1cccc([N+](=O)[O-])c1	99	-2	i	-89*	4	9	11	95*	4	97*
O=C(CCCn1c(=S)[nH]c2cc3c(cc2c1=O)OCO3)N1CCN(c2ccc(Cl)cc2)CC1	105	-14	i	10	54	-26	nt	nt	nt	nt
COC(=O)c1ccc(COc2ncnc3c(Cl)cc(Cl)cc23)o1	97	1	i	-79*	17	-3	nt	nt	nt	nt
COC(=O)c1cccc(NC(=O)CN2C(=O)c3ccccc3C2=O)c1	99	5	i	-97*	44	5	0	100*	-5	100*
O=C(COC(=O)c1ccc(Cl)s1)c1cc2ccccc2o1	100	-5	i	-95*	8	-42	21	99*	29	99*
CCc1nc2ccc(C(=O)NCc3ccc4c(c3)OCO4)cn2c1N(C)Cc1ccc(OC)cc1	92	nt	nt	nt	nt	-10	nt	nt	nt	nt
CN(C)CCNc1ncnc2c1ncn2[C@H]1CN(Cc2ccco2)C[C@@H](CO)O1	101	nt	nt	nt	nt	4	nt	nt	nt	nt
CCOC(=O)/C(C#N)=C/c1cccn1-c1ccc(Cl)cc1	98	-13	i	10	34	-2	nt	nt	nt	nt
Cc1cccc(C)c1NC(=O)C1(C)CCC(=O)N1c1cc(C(C)(C)C)nn1C (centres undefined)	99	nt	nt	nt	nt	3	nt	nt	nt	nt
O=C1NCCc2onc(-c3ccc(Br)cc3)c21	96	nt	nt	nt	nt	9	nt	nt	nt	nt
COc1cccc(Nc2nc(C(N)Cc3ccccc3)cs2)n1 (centres undefined)	102	nt	nt	nt	nt	-6	nt	nt	nt	nt
COc1cccc(CNc2nc(NC(C)C)nc3ccsc23)c1	98	nt	nt	nt	nt	1	nt	nt	nt	nt
CC1(C(=O)Nc2cccc3ccccc23)CCN1C(=O)Cc1ccccc1Cl (centres undefined)	101	nt	nt	nt	nt	-11	nt	nt	nt	nt
CC(=O)c1cccc(NC(=O)C2CC(c3ccc(F)cc3)=NO2)c1 (centres undefined)	99	2	i	-91*	-9	7	26	97*	19	98*
CC(C)Cc1ccc(S(=O)(=O)Nc2ccccn2)cc1	100	1	i	-93*	9	6	27	98*	-15	100*
O=C(COC(=O)C1CC1)Nc1ccc(Oc2ccccc2)cc1	148	-4	i	-82*	-13	9	17	89*	-1	94*
SMILES	ABCB6 inh MLPCN	eIF4H inh	PABP FP inh	AI-2 QS modul	PHOSPHO1 block	MLLE-PAM2 inh	JMH597 growth rt	BB721 lum counter	BB721 growth	AI-2 QS JMH597
C[C@@H]1ON(C)[C@H]2C[C@H]3c4[nH]c5ccc(-c6ccc7c(c6)OCO7)cc5c4CCN3C(=O)[C@@H]12	100	nt	nt	nt	nt	-18	nt	nt	nt	nt
CCCCCC(=O)N1C[C@H](n2cc(C3CC3)nn2)[C@@H](O)C[C@@H]1c1ccc(Cl)cc1	98	nt	nt	nt	nt	10	nt	nt	nt	nt
CC(C)(C)c1ccc(OCC(O)CN2CCc3ccccc3C2)cc1 (centres undefined)	95	nt	nt	-82*	nt	12	16	81*	1	88*
COC(=O)N(C)C[C@H]1OCc2cnnn2CCCC(=O)N([C@H](C)CO)C[C@H]1C	107	nt	nt	nt	nt	0	nt	nt	nt	nt
CC(NC(=O)c1cccs1)C(S)c1ccccc1 (centres undefined)	98	-11	i	24	29	43*	nt	nt	nt	nt
CN(Cc1ccccc1)C(=O)c1ccc2nc([C@@H]3O[C@H](CO)[C@H](O)[C@H](O)[C@H]3O)[nH]c2c1	89	nt	nt	nt	nt	6	nt	nt	nt	nt
O=C(NNc1nc2cc3c(cc2s1)OCCO3)c1ccccc1	91	-7	i	-93*	-156	-141	-6	98*	18	98*
COC(=O)Cn1nnnc1-c1nc2cc(C)c(C)cc2[nH]c1=O	101	nt	nt	nt	nt	nt	nt	nt	nt	nt
Oc1ccc(/C=N/Nc2ccnc3cc(Cl)ccc23)c(O)c1O	100	67*	i	nt	12	-61	nt	nt	nt	nt
O=c1[nH]c(=S)[nH]c2c1[C@H](CCc1cccc(Cl)c1)O[C@H](C1CCCC1)C2	92	nt	nt	nt	nt	nt	nt	nt	nt	nt
CN(C)S(=O)(=O)c1ccc(NC(=S)NC(=O)Cc2ccccc2)cc1	101	2	i	-86*	11	29	-1	16	-129	25
COC(=O)c1cccc(NC(=O)CN2CCOCC2)c1	98	7	i	18	-12	5	nt	nt	nt	nt
O=c1cc(C(F)(F)F)[nH]c2ccc(C(F)(F)F)cc12	103	5	i	24	23	-17	nt	nt	nt	nt
O=C(NCCNS(=O)(=O)c1ccc(Cl)cc1)c1cc(OCC(F)(F)F)ccc1OCC(F)(F)F	94	2	i	12	1	0	nt	nt	nt	nt
Cc1ccc(OCCC(=O)Nc2ccc(F)c(F)c2)cc1	99	-4	i	-86*	7	-8	15	94*	11	94*
CC(C)C[C@H](NC(=O)CC[C@H]1O[C@@H](n2ccc(=O)[nH]c2=O)[C@H](O)[C@@H]1O)C(=O)O	98	nt	nt	nt	nt	-1	nt	nt	nt	nt
CCc1ccc(CNC(=O)Cn2nc(-c3ccc(C)cc3)ccc2=O)cc1	nt	6	i	-79*	-5	nt	38	90*	49	94*
Oc1ccc(Cl)cc1C1=NNC(c2cc(Br)cc3c2OCOC3)C1 (centres undefined)	110	-9	i	6	32	-21	nt	nt	nt	nt
